Reference: the supplement of paper PMC11732987, “Enantioselective OTUD7B fragment discovery through chemoproteomics screening and high-throughput optimisation” (Communications Chemistry, 2025)

What was measured:
Test in all cases: log2 ratio of Biotin-Ahx-Ub-VS probe labelling (fragment/DMSO); higher = less target engagement (more negative = stronger competition), active = hit call of the paper (q ≤ 0.05, log2 ratio ≤ -1)
Conditions in all cases: compound concentration: 200 uM; treatment time: 3 h
[1] = target: T1, OTUD6B (UniProt Q8N6M0)
T1 sequence (whole entry): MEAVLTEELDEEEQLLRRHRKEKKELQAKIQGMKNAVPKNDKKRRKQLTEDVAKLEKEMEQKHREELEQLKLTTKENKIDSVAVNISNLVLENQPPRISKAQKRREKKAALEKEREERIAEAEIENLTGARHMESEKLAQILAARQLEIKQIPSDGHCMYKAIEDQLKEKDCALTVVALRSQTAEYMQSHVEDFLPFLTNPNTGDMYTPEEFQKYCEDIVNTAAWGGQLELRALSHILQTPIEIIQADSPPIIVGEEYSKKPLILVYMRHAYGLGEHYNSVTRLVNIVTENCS
Summary of the method: (§1)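 The table lists average log2 ratios of fragment over vehicle, from an unpaired t-test on global-median-normalised Spectronaut label-free quantities. Proteins with ≥2 unique peptides were used. Samples were HEK293T lysate (495 µg) treated in triplicate with fragment at 200 µM or vehicle for 3 h, then with Biotin-Ahx-Ub-VS (0.5 µM final) for 1 h, with labelled DUBs NeutrAvidin-enriched and run by diaPASEF LC-MS/MS.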

[2] = target: T2, OTUD7B (UniProt Q6GQQ9)
T2 sequence (whole entry): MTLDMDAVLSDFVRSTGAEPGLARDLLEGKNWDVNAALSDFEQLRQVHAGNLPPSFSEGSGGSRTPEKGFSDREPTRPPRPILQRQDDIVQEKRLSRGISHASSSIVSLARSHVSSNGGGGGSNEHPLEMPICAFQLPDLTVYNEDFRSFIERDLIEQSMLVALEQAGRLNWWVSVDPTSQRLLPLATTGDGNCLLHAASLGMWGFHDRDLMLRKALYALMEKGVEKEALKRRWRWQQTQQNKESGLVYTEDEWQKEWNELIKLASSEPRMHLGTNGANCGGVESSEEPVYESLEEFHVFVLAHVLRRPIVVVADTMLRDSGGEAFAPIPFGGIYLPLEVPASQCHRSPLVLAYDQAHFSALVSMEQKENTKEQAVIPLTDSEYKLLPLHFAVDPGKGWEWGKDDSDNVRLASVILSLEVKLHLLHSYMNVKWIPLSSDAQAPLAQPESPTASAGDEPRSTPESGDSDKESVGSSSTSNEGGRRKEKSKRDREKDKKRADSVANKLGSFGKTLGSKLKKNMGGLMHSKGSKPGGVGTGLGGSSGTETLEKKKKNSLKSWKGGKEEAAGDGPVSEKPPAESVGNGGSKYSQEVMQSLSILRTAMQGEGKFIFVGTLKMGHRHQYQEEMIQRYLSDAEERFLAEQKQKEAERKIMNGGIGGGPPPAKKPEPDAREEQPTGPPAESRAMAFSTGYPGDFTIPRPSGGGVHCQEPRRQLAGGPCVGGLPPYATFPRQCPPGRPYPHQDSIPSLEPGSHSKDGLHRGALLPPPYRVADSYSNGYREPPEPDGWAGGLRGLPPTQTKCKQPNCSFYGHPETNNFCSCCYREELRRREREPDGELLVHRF
Summary of the method: as §1

[3] = target: PRPF8 (UniProt Q6P2Q9)
Summary of the method: as §1

[4] = target: T3, PSMD7 (UniProt P51665)
T3 sequence (whole entry): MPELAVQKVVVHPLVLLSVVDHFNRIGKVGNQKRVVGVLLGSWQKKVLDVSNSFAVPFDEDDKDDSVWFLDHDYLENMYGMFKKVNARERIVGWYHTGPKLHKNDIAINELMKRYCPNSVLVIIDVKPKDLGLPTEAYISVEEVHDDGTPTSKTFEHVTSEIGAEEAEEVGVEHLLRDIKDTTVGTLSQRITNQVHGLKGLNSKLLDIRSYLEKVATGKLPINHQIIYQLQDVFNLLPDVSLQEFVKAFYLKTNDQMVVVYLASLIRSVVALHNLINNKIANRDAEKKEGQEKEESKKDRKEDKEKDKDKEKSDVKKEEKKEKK
Summary of the method: as §1

[5] = target: UCHL1 (UniProt P09936)
UCHL1, sequence (P09936 whole entry, looked up): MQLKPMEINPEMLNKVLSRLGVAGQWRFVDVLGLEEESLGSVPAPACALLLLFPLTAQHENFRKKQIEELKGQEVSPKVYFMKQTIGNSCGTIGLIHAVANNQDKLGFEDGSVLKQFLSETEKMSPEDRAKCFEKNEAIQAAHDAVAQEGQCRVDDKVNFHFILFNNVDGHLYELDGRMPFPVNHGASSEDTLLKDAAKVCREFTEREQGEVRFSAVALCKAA
Summary of the method: as §1

[6] = target: T4, UCHL3 (UniProt P15374)
T4 sequence (whole entry): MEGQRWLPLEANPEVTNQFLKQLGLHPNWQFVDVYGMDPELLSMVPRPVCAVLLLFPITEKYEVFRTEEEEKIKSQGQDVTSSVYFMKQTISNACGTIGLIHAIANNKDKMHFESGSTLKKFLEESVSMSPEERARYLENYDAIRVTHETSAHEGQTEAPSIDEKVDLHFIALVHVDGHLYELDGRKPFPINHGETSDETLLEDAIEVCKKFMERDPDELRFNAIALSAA
Summary of the method: as §1

[7] = target: T5, UCHL5 (UniProt Q9Y5K5)
T5 sequence (whole entry): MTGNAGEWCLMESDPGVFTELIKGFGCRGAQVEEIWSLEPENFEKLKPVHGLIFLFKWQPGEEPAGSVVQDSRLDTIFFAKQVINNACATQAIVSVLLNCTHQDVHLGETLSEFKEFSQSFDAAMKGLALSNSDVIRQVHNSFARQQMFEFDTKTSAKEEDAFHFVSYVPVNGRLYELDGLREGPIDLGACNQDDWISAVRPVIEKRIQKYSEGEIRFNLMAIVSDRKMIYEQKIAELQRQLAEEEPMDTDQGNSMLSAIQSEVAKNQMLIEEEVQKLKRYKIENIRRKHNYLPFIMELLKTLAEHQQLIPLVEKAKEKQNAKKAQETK
Summary of the method: as §1

[8] = target: USP10 (UniProt Q14694)
USP10, sequence (Q14694 whole entry): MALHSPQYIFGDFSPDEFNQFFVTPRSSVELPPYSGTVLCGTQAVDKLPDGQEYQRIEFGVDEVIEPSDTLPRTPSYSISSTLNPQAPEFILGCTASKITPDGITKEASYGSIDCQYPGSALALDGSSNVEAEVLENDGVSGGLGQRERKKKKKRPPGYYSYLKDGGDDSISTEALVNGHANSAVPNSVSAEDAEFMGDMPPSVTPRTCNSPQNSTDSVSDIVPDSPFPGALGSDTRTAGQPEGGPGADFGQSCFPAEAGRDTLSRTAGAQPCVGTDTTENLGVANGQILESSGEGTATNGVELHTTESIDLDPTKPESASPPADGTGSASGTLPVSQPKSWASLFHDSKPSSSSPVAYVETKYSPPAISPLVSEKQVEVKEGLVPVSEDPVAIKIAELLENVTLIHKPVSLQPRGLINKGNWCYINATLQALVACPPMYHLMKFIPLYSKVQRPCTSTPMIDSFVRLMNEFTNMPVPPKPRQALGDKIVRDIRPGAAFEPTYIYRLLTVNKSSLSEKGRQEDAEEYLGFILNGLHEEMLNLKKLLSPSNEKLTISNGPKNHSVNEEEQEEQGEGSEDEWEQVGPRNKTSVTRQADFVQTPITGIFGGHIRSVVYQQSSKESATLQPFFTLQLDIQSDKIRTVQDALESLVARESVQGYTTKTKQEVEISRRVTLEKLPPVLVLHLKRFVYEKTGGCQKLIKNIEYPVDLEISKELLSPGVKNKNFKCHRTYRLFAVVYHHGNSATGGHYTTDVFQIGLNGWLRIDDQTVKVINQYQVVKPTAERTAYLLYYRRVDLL
Summary of the method: as §1

[9] = target: T6, USP15 (UniProt Q9Y4E8)
T6 sequence (whole entry): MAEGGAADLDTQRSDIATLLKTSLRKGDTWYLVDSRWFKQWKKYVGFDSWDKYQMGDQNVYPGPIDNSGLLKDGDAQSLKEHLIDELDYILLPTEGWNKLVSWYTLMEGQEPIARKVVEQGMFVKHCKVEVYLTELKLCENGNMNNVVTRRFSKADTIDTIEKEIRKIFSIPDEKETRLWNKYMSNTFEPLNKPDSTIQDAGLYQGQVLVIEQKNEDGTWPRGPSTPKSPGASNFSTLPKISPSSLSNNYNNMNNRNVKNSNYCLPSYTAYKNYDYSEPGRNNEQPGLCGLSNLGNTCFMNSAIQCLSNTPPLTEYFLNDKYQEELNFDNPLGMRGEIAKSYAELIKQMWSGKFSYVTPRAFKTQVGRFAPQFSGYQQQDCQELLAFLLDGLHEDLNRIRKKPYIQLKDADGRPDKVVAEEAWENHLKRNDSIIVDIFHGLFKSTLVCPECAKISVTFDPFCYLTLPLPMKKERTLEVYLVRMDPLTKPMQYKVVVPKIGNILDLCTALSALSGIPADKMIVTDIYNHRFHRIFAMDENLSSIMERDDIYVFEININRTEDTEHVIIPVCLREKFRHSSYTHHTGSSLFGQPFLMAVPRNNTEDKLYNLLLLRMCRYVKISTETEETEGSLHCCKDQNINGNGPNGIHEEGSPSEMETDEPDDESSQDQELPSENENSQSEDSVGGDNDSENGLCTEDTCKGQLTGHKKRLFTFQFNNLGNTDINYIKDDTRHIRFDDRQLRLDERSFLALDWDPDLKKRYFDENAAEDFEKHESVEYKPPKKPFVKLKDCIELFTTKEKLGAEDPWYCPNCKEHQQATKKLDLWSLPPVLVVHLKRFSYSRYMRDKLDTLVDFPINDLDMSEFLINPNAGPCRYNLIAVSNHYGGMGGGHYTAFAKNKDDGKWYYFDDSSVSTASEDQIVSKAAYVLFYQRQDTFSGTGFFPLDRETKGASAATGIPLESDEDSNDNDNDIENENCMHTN
Summary of the method: as §1

[10] = target: USP16 (UniProt Q9Y5T5)
USP16, sequence (Q9Y5T5 whole entry, looked up): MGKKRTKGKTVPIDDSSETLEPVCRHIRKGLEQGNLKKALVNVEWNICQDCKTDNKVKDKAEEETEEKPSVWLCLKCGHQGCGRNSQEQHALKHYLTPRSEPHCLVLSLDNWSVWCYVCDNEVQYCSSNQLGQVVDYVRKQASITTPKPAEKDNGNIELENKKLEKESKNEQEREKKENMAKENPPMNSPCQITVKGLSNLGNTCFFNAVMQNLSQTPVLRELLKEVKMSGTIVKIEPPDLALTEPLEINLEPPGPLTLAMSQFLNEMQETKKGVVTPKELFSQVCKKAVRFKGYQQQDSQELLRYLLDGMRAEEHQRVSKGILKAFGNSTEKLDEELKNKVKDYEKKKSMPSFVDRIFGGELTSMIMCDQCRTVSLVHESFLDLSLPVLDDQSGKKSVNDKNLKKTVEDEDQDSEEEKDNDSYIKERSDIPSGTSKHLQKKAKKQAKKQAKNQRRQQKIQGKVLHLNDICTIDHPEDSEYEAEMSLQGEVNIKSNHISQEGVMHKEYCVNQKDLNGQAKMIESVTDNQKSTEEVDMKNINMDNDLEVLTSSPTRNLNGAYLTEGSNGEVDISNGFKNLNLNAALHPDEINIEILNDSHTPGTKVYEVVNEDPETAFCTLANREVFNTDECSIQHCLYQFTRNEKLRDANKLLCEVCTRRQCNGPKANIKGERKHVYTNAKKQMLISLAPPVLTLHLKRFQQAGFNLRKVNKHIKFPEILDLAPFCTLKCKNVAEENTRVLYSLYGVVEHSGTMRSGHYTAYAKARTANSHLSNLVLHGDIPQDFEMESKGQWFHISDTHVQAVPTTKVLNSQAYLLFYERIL
Summary of the method: as §1

Measured: log2 ratio of Biotin-Ahx-Ub-VS probe labelling

C[C@@H](NC(=O)CCl)c1cccc(C#N)c1
inactive: [1] -0.0614 | [3] 0.0368 | [4] -0.233 | [6] 0.359 | [7] -0.189 | [8] -0.103 | [9] -0.222 | [10] 0.0341
active: [2] -1.42 | [5] -1.24
